Drawing on PubChem BioAssay AID651558 (National Center for Advancing Translational Sciences (NCATS), 2012), this text covers Potency for 100 compounds.

About 480 (40%) of roughly 1,200 compounds were called active. About 29% were inconclusive and are not listed. Calls come from the whole dose curve; as a rule, active = well fitted inhibition curve with a large enough effect; inconclusive = small, poorly fitted or top-dose-only effect; inactive = no such curve, though single readings can be large or run the other way. The list shows a part of the results.
Potency is the fitted concentration of half-maximal effect.

This assay can be described thus: qHTS Assay to Find Inhibitors of Chronic Active B-Cell Receptor Signaling: Hit Validation in Primary Screen. Note: nearly all actives have a fitted effect of over 75% in size. As to conditions: ABC-DLBCL IkB-luc/CBR ratio luminescence, 4 h; series mostly up to 46.1 µM. A digest of the protocol:
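TMD8 ABC-DLBCL cells carrying doxycycline-inducible IkBa-green luciferase fusion and free red luciferase, 0.5% FBS, dosed 46 uM–3 nM with doxycycline for 4 h at 37C. Green/red luminescence ratio normalized to basal and 10 uM MG-132.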
(In qHTS, concentration-response curves come from the screen itself.)
Regarding `Cc1cc(Cl)n2c(nc3ccccc32)c1C#N`, the Potency was 1.84 µM (active).

On to `Cc1ccc(-c2cc(C(=O)N/N=C/c3c(C)nn(-c4ccccc4)c3C)[nH]n2)cc1`, for which the Potency was 2.31 µM (active). With `Cc1nn(-c2ccccc2)c(C)c1/C=N/NC(=O)c1cc(-c2cccs2)[nH]n1`, the Potency was 3.26 µM (active). Take `Cc1nn(-c2ccccc2)c(C)c1/C=N/NC(=O)c1cc(-c2ccccc2)n[nH]1`: the Potency is 2.31 µM (active). For `CCCCC(=O)O[C@]1(C(=O)CO)CC[C@H]2[C@@H]3CCC4=CC(=O)CC[C@]4(C)[C@H]3[C@@H](O)C[C@@]21C` the value was “inactive”; for `CCC1CCCCN1C(=S)NC(=O)c1cccs1` (stereo not given), “inactive”; for `COc1ccc(NC(=S)N/N=C/c2ccc(F)c(F)c2)cc1`, “inactive”. For `CCOC(=O)C1=C(C)c2ccccc2N(C(=O)OC)C1(C)C(=O)OCC` (stereo not given) the value was “inactive”; for `N=C1SCC(=O)N1c1ncc(Cc2cccc(Cl)c2)s1`, 20.6 µM (active). `COc1cc2c(cc1OC)-c1cc(NC3CCCCC3)nc(=O)n1CC2`: the Potency was 23.1 µM (active). For `COc1cc(-c2noc(C)c2C#Cc2ccsc2)cc(OC)c1OC` the value was 8.2 µM (active). For `C=CCNC(=S)N/N=C/c1ccc(C(C)(C)C)cc1` the value was “inactive”; for `Nc1ncnc2c1ncn2[C@@H]1O[C@H](CNC(=O)[C@@H]2CCCN2S(=O)(=O)c2ccc(F)cc2)[C@@H](O)[C@H]1O`, “inactive”; for `O=C(/C=C\c1ccco1)Nc1cc([N+](=O)[O-])ccc1F`, 1.84 µM (active). For `COc1cc(Nc2c3c(nc4ccccc24)CCC3)cc(OC)c1OC` the value was 18.4 µM (active); for `COc1ccc(NC(=O)C(=O)c2cn(CC(=O)N3CCCC3)c3ccccc23)cc1`, 9.2 µM (active); for `CCNC(=S)NNc1ccccc1`, “inactive”. `CCOc1ccccc1NS(=O)(=O)c1ccc(-c2cnc(C3CC3)o2)cc1`: the Potency was 0.82 µM (active). For `Oc1[nH]c2ccccc2c1N=NC(=S)N1CCOCC1` the value was “inactive”. For `O=C(N/N=C/C(Br)=C\c1ccccc1)c1n[nH]c2c1CCC2` the value was 2.06 µM (active).

Consider `CCCCNC(=S)N=Nc1c(O)[nH]c2ccccc12`, for which the Potency entry was “inactive”. For `CCN(CC)c1ccc(-c2nn3c(-c4ccccc4OC)nnc3s2)cc1` the value was 1.46 µM (active). For `CCOC(=O)CSC1=C(C#N)C(c2ccc(C)o2)CC(=O)N1` (stereo not given) the value was 4.11 µM (active). For `CC1=C(C(=O)Nc2ccc(CC(=O)NCc3ccc(OC(C)C)cc3)cc2)SCCO1` the value was 1.3 µM (active); for `CCCc1nnc(NC(=O)CCC(=O)NCCc2ccc(OC)c(OC)c2)s1`, “inactive”.

Consider `CC1=NN(C(N)=S)C(=O)C1N=Nc1cccc(C)c1` (stereo not given), for which the Potency result is “inactive”.

As to `Cc1ccc2c(c1)C(=O)C(=O)N2CCOc1ccccc1`, the Potency is 20.6 µM (active). On to `Cc1cccc(N(C)S(=O)(=O)c2ccc(-c3cnc(C4CC4)o3)cc2)c1`, for which the Potency is 1.84 µM (active). For `CCOC(=O)Nc1ccc2nc(N3CCCCCC3)sc2c1` the value was 20.6 µM (active); for `CC(=O)c1ccc2c(c1)CC(C)C(=O)N2C` (stereo not given), “inactive”; for `CCNC(=O)[C@H]1O[C@@H](n2cnc3c(N)nc(NCCc4ccc(CCC(=O)O)cc4)nc32)[C@H](O)[C@@H]1O`, 0.0731 µM (active). Consider `COc1ccc(/C=C/C(=O)Nc2ccc(-n3nncc3-c3ccc(OC)c(OC)c3)cc2)cc1OC`, for which the Potency was 2.31 µM (active). For `COc1cc(-c2noc(C)c2/C=C/c2ccc(N)cc2)cc(OC)c1OC` the value was 1.3 µM (active); for `CCN(CC(=O)NCc1ccc(F)cc1)C(=O)/C=C/c1ccc(OC)c(S(=O)(=O)NC(C)C)c1`, 18.4 µM (active). For `COc1cc(OC)c(OC)cc1/C=C/C(=O)c1ccc(NS(=O)(=O)c2ccc(C)cc2)cc1` the value was 13 µM (active); for `Nc1nc(SCc2nc(-c3ccccc3)no2)[nH]c(=O)c1-c1ccccc1`, 20.6 µM (active). For `OCc1ccnc2c(O)cccc12` the value was “inactive”; for `Cc1ccc(S(=O)(=O)n2cc(-c3ccccc3)c3ccccc32)cc1`, 3.26 µM (active); for `Cc1cc(C(=O)OCC(=O)Nc2c(Cl)cccc2Cl)c(C)o1`, “inactive”. `CCCCOc1ccc2c(C)cc(=O)oc2c1OCCCC`: the Potency entry is “inactive”.

In the case of `COc1cc2c(cc1OC)C(/C(C#N)=N\O)=NC(C)(C)C2`, the Potency entry is “inactive”. Regarding `CC[C@@H]1Cc2cc(O)ccc2C2=C1c1ccc(O)cc1C[C@H]2CC`, the Potency is 14.6 µM (active). On to `O=C(CNCc1ccccc1)Nc1ccc(Oc2ccccc2)cc1`, for which the Potency entry is “inactive”. For `CNC(=S)N/N=C1\C(=O)c2cccc3cccc1c23` the value was 18.4 µM (active); for `Cc1ccc(S(=O)(=O)N(C)C[C@@H]2Oc3ccc(NC(=O)CCC(F)(F)F)cc3CC(=O)N([C@@H](C)CO)C[C@@H]2C)cc1`, 9.2 µM (active); for `COc1ccccc1NS(=O)(=O)c1ccc(-c2cnc(C3CC3)o2)cc1`, “inactive”. For `CSc1nc(SCC(=O)NCc2ccco2)c2c3c(sc2n1)COC(C)(C)C3` the value was 20.6 µM (active); for `Cc1cc(C)cc(NS(=O)(=O)c2ccc(-c3cnc(C4CC4)o3)cc2)c1`, 2.06 µM (active). For `CCc1ccc(S(=O)(=O)Nc2ccc(-c3ccc4nnc(C)n4n3)cc2)s1` the value was 14.6 µM (active). On to `Cc1cc(C)n(-c2nc3ccccc3c(=O)n2OCC#N)n1`, for which the Potency is 23.1 µM (active).

Turning to `S=C(NCc1ccc2[nH]c3c(c2c1)CCCC3)Nc1ccccc1`, the Potency entry is “inactive”. Take `O=C(CSc1cccc[n+]1[O-])CSc1cccc[n+]1[O-]`: the Potency entry was “inactive”. For `COc1cc(C(=O)N/N=C/c2sccc2C)cc(OC)c1OC` the value was 1.46 µM (active); for `COc1ccc(-c2ccc(CCC(=O)O)n2-c2ccccc2OC)cc1`, “inactive”.

Consider `Cc1ccc(S(=O)(=O)Nc2cccc3cccnc23)cc1`, for which the Potency is 8.2 µM (active). For `Cc1ccc(NC(=S)NNC(C)(C)C)cc1` the value was “inactive”. Take `COc1ccc(-c2cc(C(=O)NN)[nH]n2)cc1OC`: the Potency result was “inactive”. Turning to `CCn1c2ccccc2c2cc(NC(=O)c3cc(OC)c(OC)c(OC)c3)ccc21`, the Potency was 0.731 µM (active). For `CCOc1ccc(NCc2ccccc2OCc2cccc(F)c2)cc1` the value was “inactive”. For `N#Cc1ccc(-c2cccs2)nc1SCc1cccnc1` the value was 16.4 µM (active); for `COc1cc2c(cc1OC)-c1cc(Nc3ccc(N(C)C)cc3)nc(=O)n1CC2`, “inactive”. For `CCOC(=O)C(C)Oc1cccc2c(=O)n(CC(=O)NCc3ccco3)ccc12` (stereo not given) the value was 18.4 µM (active). For the compound `C=CCn1c(SCC(=O)Nc2cccc(S(N)(=O)=O)c2)nc2sc(C)c(C)c2c1=O`, the Potency is 5.17 µM (active). For `COC(=O)C1C(O)=C(C=Nc2cccc3ccccc23)C(=O)CC1(C)C` (stereo not given) the value was 18.4 µM (active). For `N#C/C(=C\c1cn(Cc2ccc(F)cc2)c2ccccc12)C(=O)NCc1ccco1` the value was “inactive”; for `O=C(Cc1ccc(-n2c(=O)c3ccccc3n(Cc3ccccc3Cl)c2=O)cc1)NCC1CCCO1` (stereo not given), 2.59 µM (active). As for `Cc1cccc(NC(=S)NNC(=O)CCn2cc(C)cn2)c1`, the Potency entry is “inactive”. For `COc1ccc(C(=O)c2cc([N+](=O)[O-])ccc2N2CCOCC2)cc1` the value was 2.06 µM (active); for `CCCSc1nc(C)c(C(C)=O)cc1C#N`, 16.4 µM (active). For `Cc1cccc(C)c1NS(=O)(=O)c1ccc(-c2cnc(C3CC3)o2)cc1` the value was 0.291 µM (active); for `CCC(=O)[C@@]1(C)[C@H](C)C[C@H]2[C@@H]3CCC4=CC(=O)C=C[C@]4(C)[C@H]3[C@@H](O)C[C@@]21C`, “inactive”. For `Cc1cc(Cl)ccc1OCCCC(=O)NO` the value was 16.4 µM (active).

As for `Cc1ccc(Sc2c(CO)c(-c3ccccc3)nn2C)cc1`, the Potency was 5.17 µM (active).

Consider `COc1cc2c(c(OC)c1OC)C(c1ccc(C)cc1)CC(=O)O2` (stereo not given), for which the Potency entry was “inactive”. For `CC(=O)N1CC(=O)N=C1SCC(=O)Nc1nc(C)c(-c2ccccc2)s1` the value was 23.1 µM (active); for `Fc1cccc2sc(Nc3nnc(-c4ccccc4)o3)nc12`, 0.13 µM (active).

As for `O=C(CSc1cccc[n+]1[O-])c1ccc(-c2ccccc2)cc1`, the Potency result was “inactive”. For `O=C(CCl)Nc1cccc(S(=O)(=O)NC2=NCCCCC2)c1` the value was 8.2 µM (active); for `COc1ccc(C)cc1NS(=O)(=O)c1ccc(-c2cnc(C3CC3)o2)cc1`, 0.92 µM (active).

As for `CCc1ccc(CCC(=O)Nc2ncc(Cc3ccccc3Cl)s2)o1`, the Potency was 2.91 µM (active).

Consider `COc1cc(SSc2cc(OC)cc([N+](=O)[O-])c2N)c(N)c([N+](=O)[O-])c1`, for which the Potency entry is “inactive”.

Take `NC(=S)N/N=C/c1ncc(C(F)(F)F)cc1Cl`: the Potency result is “inactive”. For `Cc1cc(=O)oc2cc(OCC3CC(c4ccccc4Cl)=NO3)ccc12` (stereo not given) the value was 2.59 µM (active); for `COc1ccc(/C=N/NC(=O)CCn2cnc(-c3ccccc3)c2-c2ccccc2)cc1`, 2.31 µM (active); for `Nc1ncnc2c1ncn2[C@@H]1O[C@H](CNCc2ccc(-c3cc(C(F)(F)F)ccc3Cl)o2)[C@@H](O)[C@H]1O`, “inactive”. For `COc1cccc(N2CCN(C(=O)c3ccc(CS(=O)c4ccc(C)cc4)o3)CC2)c1` (stereo not given) the value was 6.51 µM (active); for `O=C(COc1ccc(-c2ccccc2)cc1)N1CCN(S(=O)(=O)Cc2ccccc2)CC1`, “inactive”; for `Cc1ccc(NC(=O)C(=O)NCC2CCCN2S(=O)(=O)c2cccs2)cc1C` (stereo not given), “inactive”. For `CCOc1ccccc1C1CC(=O)Nc2cc3c(cc21)OCCO3` (stereo not given) the value was 10.3 µM (active); for `Cc1cccc(OCCCC(=O)NNC(=O)c2cccc(N(C)C)c2)c1`, “inactive”.

In the case of `O=c1cc(-c2ccccc2)[nH]c2ccccc12`, the Potency is 11.6 µM (active). As to `COc1cc(OC)cc(C(=O)NCc2ccc3c(c2)CCN3C(=O)c2ccccc2)c1`, the Potency is 10.3 µM (active). For `COc1ccc(-c2nn(C)c(=O)c3ccccc23)cc1CNS(C)(=O)=O`, the Potency entry is “inactive”. `O=C(COC(=O)Cc1ccc(-c2ccccc2)cc1)NCc1ccccc1`: the Potency result was “inactive”.

On to `CC(/C=N/NC(=O)c1n[nH]c2c1CCC2)=C\c1ccccc1`, for which the Potency was 0.58 µM (active). For `COc1cc(-c2noc(C)c2C#Cc2ccc(N)cc2)cc(OC)c1OC` the value was 2.91 µM (active); for `CC(O)c1cccc(-c2ccc(CN3C[C@]4(CO)O[C@@H](CO)C[C@@H]4S3(=O)=O)cc2)c1` (stereo not given in full), “inactive”. On to `CCN1C(=O)c2cccc3c(S(=O)(=O)Nc4nc(C)cs4)ccc1c23`, for which the Potency is 3.66 µM (active). For `NNC(=O)c1[nH]c2ccc([N+](=O)[O-])cc2c1-c1ccccc1` the value was “inactive”. For `CCCC(=O)Nc1ccc(C(=O)N/N=C/c2cccnc2)cc1` the value was “inactive”.
